From PubChem BioAssay AID504332 (National Center for Advancing Translational Sciences (NCATS), 2011) come the findings set out here.

Out of some 350,000 compounds screened, about 31,000 (8.9%) were called active. Where a call stands in place of a potency, no number is given. Another 15% or so got no clear call; they are omitted. The sample holds actives, similar compounds and a random draw of the others, so the mix is not that of the screen. Calls follow the shape of the dose curve; as a rule, active = well fitted inhibition curve with a large enough effect; inconclusive = small, poorly fitted or top-dose-only effect; inactive = no such curve, though single readings can be large or run the other way.
Potency is read from the fitted curve at half-maximal effect.

Sequence of Histone-lysine N-methyltransferase EHMT2 (Homo sapiens) (Q96KQ7 913-1193 limits assumed): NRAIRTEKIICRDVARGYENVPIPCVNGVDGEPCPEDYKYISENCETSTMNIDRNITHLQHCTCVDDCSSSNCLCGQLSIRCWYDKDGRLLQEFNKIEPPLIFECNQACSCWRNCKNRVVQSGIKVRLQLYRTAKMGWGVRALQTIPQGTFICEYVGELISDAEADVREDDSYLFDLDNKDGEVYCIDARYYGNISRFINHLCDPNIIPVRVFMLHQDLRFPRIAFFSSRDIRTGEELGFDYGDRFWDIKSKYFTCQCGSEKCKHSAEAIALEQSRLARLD

The target of the assay is Histone-lysine N-methyltransferase EHMT2 (Homo sapiens) (UniProt Q96KQ7). Put plainly: qHTS Assay for Inhibitors of Histone Lysine Methyltransferase G9a. Also: nearly all actives have a fitted effect of over 75% in size. The conditions noted are these: G9a H3K9 monomethylation, AlphaScreen, 2 h; series mostly up to 59 µM. The method in brief:
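Step 1: enzyme (final 20 nM) with compound, 15 min RT. Step 2: substrate peptide 500 nM and SAM 20 uM, 2 h RT. Step 3: anti-H3K9me1 antibody and AlphaScreen beads, 10 min, then plate read.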
Take `Cc1cccc(N2C(=O)c3ccc(C(=O)Nc4cccc(C(=O)O)c4)cc3C2=O)c1`: the activity, negative = inhibition is -31.2% [at 102 µM] (inactive). In the case of `Cc1nnc(SCC(N)=O)n1CC1CCCO1` (stereo unspecified), the activity, negative = inhibition was -0.186% [at 2.33 µM] (inactive). `Cc1ccc(NN=C2C(=O)OC(C)(C)OC2=O)c(C)c1`: the Potency result was “inactive”. For the compound `COc1ccc(OCC(=O)OCCN(C)C)cc1`, the Potency result was “inactive”. The same measure, in the same setting: the same measure for `O=C(CCn1c(=S)[nH]c2cc3c(cc2c1=O)OCO3)NCc1ccc(Cl)cc1`: “inactive”; for `O=C(NCC(c1ccco1)N1CCc2ccccc21)c1cccc(F)c1` (stereo unspecified): 50.1 µM (active). Take `O=C(c1ccc(F)cc1)N1CCC(C(=O)N2CCN(S(=O)(=O)c3ccccc3Br)CC2)CC1`: the activity, negative = inhibition is 4.58% [at 102 µM] (inactive). Take `COC(=O)c1c(NC(=O)c2cc(=O)c3c(C)cc(C)cc3o2)sc2c1CCCC2`: the Potency entry was “inactive”. Still for that read-out and setting: the same measure for `O=C(/C=C/c1ccco1)NC(=S)N1CCCCC1`: 70.8 µM (active); for `O=C(NCc1ccco1)c1nn2cccnc2c1Cl`: “inactive”; for `COc1ccc(C)cc1-n1c(-c2ccc(C)cc2)cc2c1CC(C)(C)CC2=O`: “inactive”. The same measure, in the same setting: the same measure for `O=C(CCS(=O)(=O)c1ccc2c(c1)NC(=O)CS2)NCc1ccccc1Cl`: “inactive”. In the case of `CCc1cc2c(cc(C(=O)OC)n2Cc2nc(-c3ccc(C)cc3)oc2C)s1`, the Potency result was “inactive”. On the same count and under the same terms, for `Cc1cccc(C(=O)N2CCCC(Nc3ccc(C(C)C)cc3)C2)n1` (stereo unspecified) the value was 56.2 µM (active); for `CCOc1ccccc1/C=N/NC(=O)CNC(=O)COc1ccccc1`, “inactive”. With `CCCn1c2ccccc2c2cnn(CC(=O)N(CC)c3cc(C)ccc3C)c(=O)c21`, the Potency entry is “inactive”. Take `O=C(Cn1c(=O)n(-c2ccc(F)cc2)c(=O)c2sccc21)Nc1cccc(C(F)(F)F)c1`: the Potency entry is “inactive”. `CCOc1cc(N2CCOCC2)c(OCC)cc1NC(=O)COc1cccc2cccnc12`: the Potency entry is “inactive”. Still for that read-out and setting: for `CCOc1ccc(-n2c(SCC(=O)Nc3ccc(OC)cc3)nc3sc4c(c3c2=O)CCN(C)C4)cc1` the value was 39.8 µM (active); for `Cc1ccc(NC(=O)CSc2nc3c([nH]c4ccccc43)c(=O)n2-c2ccccc2)c(C)c1`, “inactive”; for `CCN(Cc1ccccc1)C(=O)Cc1ccc(OC)c(S(=O)(=O)N2CCOCC2)c1`, “inactive”. In the case of `Cc1ccc(CNC(=O)c2c(-c3ccccc3)noc2C)cc1`, the Potency entry is “inactive”. The same measure, in the same setting: the same measure for `COc1ccc(-c2nc(CN3CCC(C(=O)NCCN(CC(C)C)CC(C)C)CC3)c(C)o2)cc1OC`: “inactive”; for `COc1cc(C(=O)Nc2ccc(-n3c(C)nc4ccccc4c3=O)cc2)cc(OC)c1OC`: “inactive”; for `COc1ccccc1NC(=O)C(C)OC(=O)c1ccc(-n2cnnn2)cc1` (stereo unspecified): “inactive”. As to `Cc1cc(C)c2oc(C(=O)Nc3ccc(S(=O)(=O)N(C)c4ccccc4)cc3)cc(=O)c2c1`, the Potency entry was “inactive”. The same measure, in the same setting: the same measure for `COc1ccc(CN2CCN(C(=O)c3cc(C4CC4)nn3-c3ccccc3)CC2)cc1F`: “inactive”; for `CCOc1ccc(Nc2nc3c(S(=O)(=O)c4cccc(Cl)c4)nnn3c3ccsc23)cc1`: “inactive”. Still for that read-out and setting: the same measure for `Cc1csc(Nc2ccc(Cl)cc2)[n+]1-c1ccc(Cl)cc1`: 20 µM (active).

On to `O=C1NC(=O)C2C1C(c1ccc([N+](=O)[O-])cc1)=NN2Cc1ccccc1` (stereo unspecified), for which the Potency is 50.1 µM (active). The same measure, in the same setting: the same measure for `CCOC(=O)c1c(NC(C)=O)c2c3c(sc2n1Cc1c(C)cc(C)cc1C)CCCC3`: “inactive”. With `N#Cc1ccsc1NC(=O)CN1CCN(S(=O)(=O)c2cc(Cl)ccc2Cl)CC1`, the Potency was 50.1 µM (active). Turning to `COC(=O)CC1Oc2ccccc2-n2cc(-c3ccccc3)nc21` (stereo unspecified), the Potency entry is “inactive”. On the same count and under the same terms, for `CC1CCCCC12NC(=O)N(CC(=O)OCC(=O)NCc1ccc(F)cc1)C2=O` (stereo unspecified) the value was “inactive”; for `CC(C)(C)SCCSC1=CC(=O)CC(c2ccccc2)C1` (stereo unspecified), “inactive”. Still for that read-out and setting: for `CC1CCc2sc(C(=O)NCC(c3ccco3)N3CCCCC3)cc2C1` (stereo unspecified) the value was “inactive”; for `CN(CC1CCCO1)S(=O)(=O)c1ccc(C(=O)Nc2ccc([N+](=O)[O-])cc2)cc1` (stereo unspecified), “inactive”. On to `CCOc1cc(C(=O)O)ccc1OCCOc1ccccc1`, for which the Potency entry is “inactive”. Turning to `O=C(CCCl)Nc1ccc(S(=O)(=O)NCc2ccco2)cc1`, the Potency entry is “inactive”. As for `CN=C1C=C/C(=N/N=c2\ccn(O)cc2C)C=C1C`, the Potency was 7.94 µM (active). Take `CSCCC(NC(=O)c1ccccc1)C(=O)N1CCCCCCC1` (stereo unspecified): the activity, negative = inhibition is 35.6% [at 12.7 µM] (inactive).

In the case of `CC(=O)O[C@H]1CC[C@@]2(C)[C@@H](CC[C@@H]3[C@@H]2CC[C@]2(C)[C@@H](C(C)(C)O)C[C@@H]32)C1`, the activity, negative = inhibition is -7.36% [at 2.33 µM] (inactive). `Cc1ccc(Nc2nc(CSc3nnc(-c4ccncc4)n3-c3ccccc3C)cs2)cc1`: the Potency was 44.7 µM (active). Same read-out and setting: the same measure for `Cc1cccc(NC(=O)N2CCN(C)c3ncccc32)c1C`: “inactive”; for `CCc1ccc(NC(=O)CN2C(=O)C(c3ccccc3)=NC23CCCCCC3)cc1`: “inactive”; for `O=C(c1cccs1)N1CCC(c2nc3ccccc3s2)CC1`: 39.8 µM (active). Regarding `COc1ccc(CNC(=O)C(C)n2nc(C)c3c(C)n(-c4ccccc4)nc3c2=O)c(OC)c1` (stereo unspecified), the Potency entry was “inactive”. For the compound `Cc1cccc(C(=O)Nc2nnc(S(=O)(=O)N3CCCCCC3)s2)c1`, the Potency result is “inactive”. On the same count and under the same terms, for `CCOCCCNC(=O)c1c(NC(=O)Cc2coc3ccc(C)cc23)sc2c1CCC2` the value was “inactive”; for `CC1CN(C(=O)c2ccccc2NS(=O)(=O)c2cccc([N+](=O)[O-])c2)CC(C)O1` (stereo unspecified), “inactive”; for `COc1ccc(CN2C(=O)C(C)S/C2=N/N=C/c2ccco2)cc1` (stereo unspecified), 50.1 µM (active).

With `CCc1ccc(CN(Cc2ccco2)C(=O)c2ccccc2Cl)cc1`, the Potency entry was “inactive”. On the same count and under the same terms, the same measure for `COc1ccc(C(=O)Nc2ccc3nc(N4CCCCC4)cc(C)c3c2)cc1OC`: “inactive”. With `CCc1ccc(CNC(=O)c2cc3c(=O)n(CC)c4ccccc4c3s2)cc1`, the Potency result was “inactive”.

For the compound `CCCCCn1c(=O)[nH]c2cc(C(=O)Nc3ccc(F)cc3)ccc2c1=O`, the Potency result is “inactive”. With `O=C(CN1CCc2ccccc2C1)Nc1cccc(S(=O)(=O)N2CCOCC2)c1`, the activity, negative = inhibition is 15.7% [at 12.7 µM] (inactive). Take `O=C(COC(=O)Cc1ccc(F)cc1)Nc1cc(S(=O)(=O)N2CCOCC2)ccc1N1CCCC1`: the Potency result was “inactive”. As to `COc1ccc(OC)c(S(=O)(=O)N2CCCC(C(=O)N3CCC(C(N)=O)CC3)C2)c1` (stereo unspecified), the activity, negative = inhibition is 0.506% [at 102 µM] (inactive). Consider `O=C(NC1CC(=O)N(c2ccc(F)cc2)C1)C1CCCCC1` (stereo unspecified), for which the Potency entry is “inactive”.

`CC(C)(C)OC(=O)N1CCC(c2c(C(=O)Nc3ccc4c(c3)OCO4)cnn2-c2ccccc2)CC1`: the Potency result is “inactive”. Take `CCC(CC)C(=O)N1CCN(c2cccc(C)c2C)CC1`: the Potency result was “inactive”. As to `Cc1ccc(CNC(=O)CCS(=O)(=O)c2ccc3c(c2)CC(C)N3C(=O)C2CC2)o1` (stereo unspecified), the activity, negative = inhibition is 17.4% [at 0.0925 µM] (inactive). For `Cc1ccc(NS(=O)(=O)c2ccc(C(=O)NCCCN3CCOCC3)cc2)cc1`, the Potency result is “inactive”.

For `CC(C)c1ccc(S(=O)(=O)N2CCN(C(=O)CN3C(=O)NC(C)(c4ccccc4)C3=O)CC2)cc1` (stereo unspecified), the Potency result was “inactive”. `COc1ccc(C(=O)NNC(=S)NC(=O)c2ccccc2)cc1`: the Potency was 22.4 µM (active).

On to `COc1ccc(-c2cc(C(=O)N3CCN(Cc4ccc5c(c4)OCO5)CC3)on2)cc1OC`, for which the Potency entry is “inactive”. Take `O=C(Cc1cccs1)NCc1cccc(C(F)(F)F)c1`: the activity, negative = inhibition is 13.6% [at 102 µM] (inactive). Turning to `Nn1c(SCC(=O)Nc2nccs2)nnc1-c1ccco1`, the Potency is 28.2 µM (active). With `Cc1cccnc1CC(C)NC(=O)c1cc(COc2cncc(Cl)c2)on1` (stereo unspecified), the activity, negative = inhibition is 49.6% [at 102 µM] (inactive). Take `O=C(CCN1C(=O)C2C3CCC(C3)C2C1=O)Nc1ccc(Cl)cc1Cl` (stereo unspecified): the activity, negative = inhibition is -9.22% [at 102 µM] (inactive).

Take `CC1CCCCN1S(=O)(=O)CCNC(=O)c1ccccc1` (stereo unspecified): the activity, negative = inhibition was -22.2% [at 102 µM] (inactive).

`COc1ccccc1CC(=O)Nc1ccc(S(=O)(=O)N2CCCC2)cc1`: the Potency result was “inactive”.

`COc1ccc(NC(=O)c2ccc3nc(C(C)C)oc3c2)cc1OC`: the Potency result was “inactive”. For `O=C(NCCc1ccc(F)cc1)c1ccc2nccnc2c1`, the activity, negative = inhibition is -12.4% [at 12.7 µM] (inactive). Turning to `COc1ccc(Cl)cc1-n1c(=S)sc2c(=O)n(-c3ccc(F)cc3)c(SCC(=O)O)nc21`, the Potency was 28.2 µM (active). For the compound `CC1CN(C(=O)N2CCC(C(=O)NCc3ccco3)CC2)c2cc(Cl)ccc2O1` (stereo unspecified), the Potency result was “inactive”. For `Cc1ccc(-n2nnnc2CNC(=O)c2ccccc2C)cc1C`, the Potency entry is “inactive”. On the same count and under the same terms, the same measure for `COC(=O)C1CCN(C(=O)c2ccc3oc(Cc4ccc(Cl)cc4)nc3c2)CC1`: “inactive”; for `Cc1cc(C)c(SCCc2ccncc2)c(C)c1`: “inactive”. The same measure, in the same setting: for `CCN1CCN(c2nc(Nc3cc(OC)ccc3OC)nc(Nc3cc(OC)ccc3OC)n2)CC1` the value was “inactive”; for `Cc1cccc(-n2ncc(Cl)c(Cl)c2=O)c1`, “inactive”. The same measure, in the same setting: the same measure for `COc1ccc(N=Nc2c(-c3ccc(OC)cc3)[nH]oc2=O)cc1`: 39.8 µM (active); for `Cc1onc(-c2ccccc2)c1C(=O)Nc1ccccc1C#N`: “inactive”; for `Cc1ccc(S(=O)(=O)N2CCCc3cc(NS(=O)(=O)c4cc(C)ccc4C)ccc32)cc1`: “inactive”. In the case of `c1ccc(-n2ncc(-c3nn[nH]n3)n2)cc1`, the Potency is 50.1 µM (active).

Turning to `CCOc1cc(-c2cc(-c3ccc(NC(C)=O)cc3)nc(N)c2C#N)ccc1O`, the Potency result was “inactive”. As for `O=S(=O)(c1ccc(F)cc1)N1CCN(Cc2ccccc2C(F)(F)F)CC1`, the Potency is 10 µM (active).

As for `CC(C)C(C)(C#N)NC(=O)CSc1nncn1-c1ccccc1` (stereo unspecified), the Potency entry was “inactive”. With `Cc1ccc(CSCC(N)C(=O)O)cc1` (stereo unspecified), the Potency was 15.8 µM (active). Take `O=C(Nc1cc(Cl)ccc1N1CCOCC1)c1ccc(N2CCCC2=O)cc1`: the activity, negative = inhibition is -16.7% [at 102 µM] (inactive). In the case of `Cc1cc(Cl)ccc1N1C(=O)CC(SCCC(=O)O)C1=O` (stereo unspecified), the Potency was 10 µM (active). Same read-out and setting: the same measure for `CCNC(=S)N1CCN(C(=O)c2ccco2)CC1`: “inactive”; for `CC(C)S(=O)(=O)c1oc(-c2ccc(F)cc2)nc1S(=O)(=O)c1ccc(F)cc1`: “inactive”.

For the compound `COc1ccc(NC(=O)CSc2nc(C)cs2)cc1`, the Potency entry is “inactive”.

`CCCN(CCC)CCCNC(=O)Cn1ncc2c3ccccc3n(Cc3ccccc3)c2c1=O`: the Potency entry is “inactive”.

For `CCC(C)(C)c1ccc(OCC(=O)N(C)C)c(C(C)(C)CC)c1`, the Potency result is “inactive”.
